Results filed as inconclusive are left out. Calls of active or inactive are those of the source. The calls were made as follows, unless noted: active = hit-call score of the fitted dose curve at least 0.9, where 1 is the maximum; inconclusive = response in the unintended direction; inactive = score below 0.9.
How the values were obtained:
[1] = TOX21_p53_BLA_p2_viability: Viability Assessment in the Tox21 HCT-116 p53 Agonism Beta-lactamase Assay, Phase 2 (AID 2283591);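 also: compound exposure lasted 16 h at 37 °C; actives lower the ATP signal meaning cytotoxicity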
Outline: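 HCT-116 p53-bla cells (4000/well) rested 5 h at 37C, then received compounds in DMSO (217-fold dilution) for 16 h at 37C, 5% CO2. After the CCF4 read, CellTiter-Glo was added; ATP luminescence was read after 30 min at room temperature.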

[2] = TOX21_p53_BLA_p3_viability: Viability Assessment in the Tox21 HCT-116 p53 Agonism Beta-lactamase Assay, Phase 3 (AID 2283593);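 also: cells exposed to compound for 16 h before reading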
Outline: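 HCT-116 cells (4000/well) rested 5 h at 37C, then got DMSO compounds by pin tool (217-fold dilution) for 16 h at 37C, 5% CO2. After the bla read, CellTiter-Glo was added and luminescence read at 30 min, room temperature.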

[3] = TOX21_p53_BLA_p4_viability: Viability Assessment in the Tox21 HCT-116 p53 Agonism Beta-lactamase Assay, Phase 4 (AID 2283597);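 also: hits lower the luminescence signal meaning cytotoxicity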
Outline: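 Luminescent ATP readout (CellTiter-Glo, 30 min, room temperature) in the same wells as the p53 bla ratio. HCT116 cells were treated for 16 h at 37C with DMSO-dissolved compounds.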

[4] = TOX21_p53_BLA_p5_viability: Viability Assessment in the Tox21 HCT-116 p53 Agonism Beta-lactamase Assay, Phase 5 (AID 2283600)
Outline: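 Seeded cells (4000/well) settle 5 h before compound addition. Plates then incubate 16 h at 37C, receive FRET substrate for 2 h, and finally CellTiter-Glo, with luminescence measured after a 30 min room-temperature incubation.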

[5] = biological target: Cellular tumor antigen p53 (Homo sapiens) (UniProt P04637); experiment: TOX21_p53_BLA_p4_ratio: Tox21 HCT-116 p53 Agonism Beta-lactamase Assay, Ratio, Phase 4 (AID 2283601)
Chain of Cellular tumor antigen p53 (Homo sapiens) (P04637 whole entry, looked up): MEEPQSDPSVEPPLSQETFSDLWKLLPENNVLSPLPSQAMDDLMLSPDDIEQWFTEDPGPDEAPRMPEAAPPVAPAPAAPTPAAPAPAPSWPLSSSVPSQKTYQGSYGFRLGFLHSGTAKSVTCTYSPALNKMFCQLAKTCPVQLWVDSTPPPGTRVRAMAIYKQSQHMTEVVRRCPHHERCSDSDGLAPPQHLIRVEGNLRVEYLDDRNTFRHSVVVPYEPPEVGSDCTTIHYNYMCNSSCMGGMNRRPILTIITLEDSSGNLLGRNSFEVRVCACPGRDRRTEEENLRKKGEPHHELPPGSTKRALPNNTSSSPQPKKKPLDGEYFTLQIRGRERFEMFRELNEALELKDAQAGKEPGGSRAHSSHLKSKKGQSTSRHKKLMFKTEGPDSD
Outline: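 HCT116 cells carrying an inducible beta-lactamase reporter were plated at 4000 cells/well, rested 5 h, then exposed to compounds in DMSO (217-fold dilution) for 16 h at 37C. CCF4-AM substrate was loaded 2 h at room temperature; 460/530 nm emission ratio scored gain-of-signal versus DMSO.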

[6] = biological target: Cellular tumor antigen p53 (Homo sapiens) (UniProt P04637); experiment: TOX21_p53_BLA_p5_ratio: Tox21 HCT-116 p53 Agonism Beta-lactamase Assay, Ratio, Phase 5 (AID 2283599)
Outline: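 HCT-116 cells carrying a p53-inducible beta-lactamase reporter were seeded at 4000 cells/well and dosed after 5 h with compound in DMSO (217-fold dilution). After 16 h at 37C, CCF4-AM substrate was added for 2 h, and the 460/530 nm emission ratio was scored as gain-of-signal versus DMSO.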

[7] = CCTE_Harrill_HTTr_Viability_MCF7: CCTE's 6-hour Cell Viability Assessment for the High-Throughput Transcriptomics (HTTr) Platform, in MCF-7 cells cultured in DMEM + 10% fetal bovine serum, Harrill Lab (AID 2284010; active = hit-call score of the fitted dose curve at least 0.9, where 1 is the maximum; inactive = score below 0.9)
Outline: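 Membrane integrity was scored by high-content imaging of propidium iodide dye exclusion after a 6 h exposure across an eight-point dilution series. Data were fitted bidirectionally relative to DMSO as negative control and baseline.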

[8] = CCTE_Harrill_HTTr_Apoptosis_MCF7: CCTE's 6-hour Apoptosis Assessment for the High-Throughput Transcriptomics (HTTr) Platform, in MCF-7 cells cultured in DMEM + 10% fetal bovine serum, Harrill Lab (AID 2284011; active = hit-call score of the fitted dose curve at least 0.9, where 1 is the maximum; inactive = score below 0.9)
Outline: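 Apoptosis in MCF-7 cells grown in DMEM with 10% fetal bovine serum was scored after a six hour exposure by high content imaging of caspase-3/7 activation (CellEvent Caspase 3/7 Green), with DMSO serving as negative control and baseline.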

[9] = CCTE_Harrill_HTTr_CellCount_MCF7: CCTE's Cell Proliferation Assessment for the High-Throughput Transcriptomics (HTTr) Platform, Harrill Lab (AID 2284012);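 also: cells exposed to compound for six hours; intended direction is loss of nuclei count meaning fewer cells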
Outline: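 MCF-7 cells were exposed for 6 h to an eight-point dilution series; Hoechst-labeled nuclei were counted by high content imaging. Curves were fitted bidirectionally against DMSO as negative control and baseline, with signal loss indicating reduced cell count.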

Measured: outcome

Cn1c(N)c(N=O)c(=O)n(C)c1=O
inactive: [1] | [2] | [3] | [4]

CC(C)Nc1cccnc1N1CCN(C(=O)c2cc3cc(NS(C)(=O)=O)ccc3[nH]2)CC1
inactive: [1] | [2] | [3] | [4] | [5]

CCOC(=O)C(C)O (stereo unspecified)
inactive: [1] | [2] | [3] | [4] | [5]

O=C(O)/C=C/C(O)c1ccc(Cl)cc1 (stereo unspecified)
not listed: [7] | [8] | [9]
inactive: all other assays above

O=C1O[C@H]2[C@H](O)[C@@H]1OC(O)[C@H]2O (stereo partly specified)
inactive: [1] | [2] | [3] | [4] | [5]

Cc1ccccc1CNc1ncnc2c1ncn2[C@@H]1O[C@H](CO)[C@@H](O)[C@H]1O
not listed: [7] | [8] | [9]
inactive: all other assays above

CCCC(=O)O[C@]1(C(=O)COC(C)=O)CC[C@H]2[C@@H]3C[C@H](F)C4=CC(=O)C=C[C@]4(C)[C@@]3(F)[C@@H](O)C[C@@]21C
inactive: [1] | [2] | [3] | [6] | [5]

N#C[C@@H]1C[C@@H]2C[C@@H]2N1C(=O)[C@@H](N)C12CC3CC(CC(O)(C3)C1)C2
not listed: [7] | [8] | [9]
inactive: all other assays above

CC(C)CCOC(=O)c1ccc(N(C)C)cc1
not listed: [7] | [8] | [9]
inactive: all other assays above

CCOC(=O)OCC/C(SC(=O)OCC)=C(\C)N(C=O)Cc1cnc(C)nc1N
inactive: [1] | [2] | [3] | [4]

Cc1ccc(C2(O)CCN(CCCC(=O)c3ccc(F)cc3)CC2)cc1
not listed: [7] | [8] | [9]
inactive: all other assays above

Oc1cccc2cc3cccc(O)c3c(O)c12
inactive: [1] | [2] | [3] | [6] | [5]

c1cc(CN2CCCCC2)cc(OCCCNc2nc3ccccc3s2)c1
inactive: [1] | [2] | [3] | [4]

Cc1ccc(C(=O)O)cc1
inactive: [1] | [2] | [3] | [6] | [4]

CCC(=O)OCC(=O)[C@@]1(OC(=O)CC)[C@@H](C)C[C@H]2[C@@H]3CCC4=CC(=O)C=C[C@]4(C)[C@@]3(F)[C@@H](O)C[C@@]21C
inactive: [1] | [2] | [3] | [6] | [5]

C=C[C@]1(C)C[C@@H](OC(=O)CSCCN(CC)CC)[C@]2(C)[C@H](C)CC[C@]3(CCC(=O)[C@H]32)[C@@H](C)[C@@H]1O
inactive: [1] | [2] | [3] | [4]

CCN1CCOCC1
inactive: [1] | [2] | [3] | [6] | [4]

O=C(OCC1(COC(=O)c2cccnc2)CCCC(COC(=O)c2cccnc2)(COC(=O)c2cccnc2)C1O)c1cccnc1
inactive: [1] | [2] | [3] | [4]

O=C(CCCN1CCC(O)(c2cccc(C(F)(F)F)c2)CC1)c1ccc(F)cc1
inactive: [1] | [2] | [3] | [4] | [5]

COC(=O)c1ccccc1C(=O)c1ccc(OCCN2CCCCC2)cc1
not listed: [7] | [8] | [9]
inactive: all other assays above

CCN(CC)CCOCCOC(=O)C1(c2ccccc2)CCCC1
inactive: [1] | [2] | [3] | [4] | [5]

CN(CCO)CC(O)Cn1cnc2c1c(=O)n(C)c(=O)n2C (stereo unspecified) (tested in a mixture with another compound)
inactive: [1] | [2] | [3] | [4]

CCCCCCCCCCCCCCCC(=O)OC[C@@H](NC(=O)C(Cl)Cl)[C@H](O)c1ccc([N+](=O)[O-])cc1
inactive: [1] | [2] | [3] | [4]

OCCN(CCO)CCN(CCO)CCO
inactive: [1] | [2] | [3] | [6] | [4]

CN(C)CCOC(c1ccccc1)c1ccccc1 (tested in a mixture with another compound)
inactive: [1] | [2] | [3] | [4]

CC(=O)CCCCn1c(=O)c2c(ncn2C)n(C)c1=O
inactive: all assays above

O=c1[nH][nH]c(=O)c2cc([N+](=O)[O-])ccc12
inactive: [1] | [2] | [3] | [4]

CN(C)c1cc(NC(=O)CNC(C)(C)C)c(O)c2c1C[C@H]1C[C@H]3[C@H](N(C)C)C(=O)C(C(N)=O)=C(O)[C@@]3(O)C(=O)C1=C2O
inactive: [1] | [2] | [3] | [4]

COC(=O)[C@H]1[C@H]2C[C@@H]3c4[nH]c5cc(OC)ccc5c4CCN3C[C@H]2C[C@@H](OC(=O)/C=C/c2cc(OC)c(OC)c(OC)c2)[C@@H]1OC
not listed: [7] | [8] | [9]
inactive: all other assays above

COC(C)(OC)OC
inactive: [1] | [2] | [3] | [6] | [5]

— PubChem BioAssay (EPA / NIEHS)
